Source: PubChem
C diff growth: blocks growth of Clostridium difficile | growth activity, negative = inhibition, % at 16 µg/mL (by protocol) | Clostridium difficile clinical isolate growth, OD600, 24 h; stronger effect = lower value | AID 1259249 | 0.25% of 86,000 active;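 active = mean growth activity at or below -80% and every replicate also at or below -80%; inconclusive = mean at or below -80% but some replicate above -80%; inactive = mean growth activity above -80%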;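 note: 0% = DMSO wells and -100% = levofloxacin 16 µg/mL wells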
Pf Dd2 growth: inhibitors of Plasmodium falciparum Dd2 growth; activity change, % at 10 µM; 2.3% of 94,000 active; P. falciparum Dd2 growth, SYBR Green, 72 h; stronger effect = lower value; in the data active = activity change below about -80%; inconclusive = no clear call, values can overlap the other calls
T cruzi growth-1: T. cruzi proliferation inhibition; T. cruzi beta-gal in NIH3T3, GalScreen luminescence, 90 h; inhibition, % at 8.34 µM; 5.9% of 77,000 active;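 active = mean inhibition above about 93%, with at least 55% of replicates each passing it, limit read from the data, passing the limit was not always enough; inconclusive = only one of those two conditions holds; inactive = neither condition holds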
T cruzi growth-2: Trypanosoma cruzi proliferation inhibition; shares compounds with T cruzi growth-1; T. cruzi beta-gal in NIH3T3, GalScreen luminescence, 90 h; inhibition, % at 8.35 µM; 72% of 5,600 active; AID 651739;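 active = mean replicate inhibition above about 95% and at least 55% of replicates individually reaching it, limit read from the data; inconclusive = only one of the two criteria is met; inactive = neither criterion is met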
T cruzi growth-3: inhibitors of T. cruzi proliferation | shares compounds with T cruzi growth-1 | T. cruzi beta-gal in NIH3T3, GalScreen luminescence, 90 h | inhibition, % at 2.09 µM | 21% of 5,600 active | AID 651740;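 active = mean inhibition above about 95%, with at least 55% of replicates also reaching it, limit read from the data; inconclusive = meets just one of the two conditions; inactive = meets neither condition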;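 note: plate controls were neutral control median for no effect and positive control median for full effect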
3T3 cytotox: NIH/3T3 (mouse) viability loss; cytotoxicity (signal decrease), % at 8.35 µM; shares compounds with T cruzi growth-1; 14% of 5,600 active; AID 651742; NIH/3T3 viability, CellTiter-Glo ATP luminescence, 90 h;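 active = mean signal decrease across replicates above about 35% based on untreated-well scatter, with enough replicates individually passing, limit read from the data; inconclusive = no rule stated though some were filed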;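 note: 0% = median of neutral control wells and 100% = median of positive control wells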
3T3 cytotox 2: kills mouse NIH/3T3 fibroblasts; shares compounds with T cruzi growth-1; NIH/3T3 viability, CellTiter-Glo ATP luminescence, 90 h; inhibition, % at 24.9 µM; 56% of 5,600 active; AID 651744;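 active = mean loss of cell viability signal at or above a set limit, and enough replicates individually reaching it; inconclusive = meets only the mean limit or only the replicate share; inactive = meets neither condition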;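 note: 0% = median of neutral control wells and 100% = median of positive control wells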
The depositor's hits bear a star; u = inconclusive; x = no result given; ! = repeats disagree. Compounds with a hit are over-represented: about 6.8% of the library has one in this group of screens.

SMILES	C diff growth	Pf Dd2 growth	T cruzi growth-1	T cruzi growth-2	T cruzi growth-3	3T3 cytotox	3T3 cytotox 2
CC(=O)N1CC[C@H]2[C@H](CO)Nc3ccc(-c4ccc(F)cc4)cc3[C@H]21	-10	-10	64	x	x	x	x
COc1ccc2c3c(n(C)c2c1)[C@@H](CO)N(C(=O)NC(C)C)CC31CCN(C(C)=O)CC1	-4	-17	x	x	x	x	x
O=C(C[C@H]1CC[C@@H](NC(=O)CN2CCOCC2)[C@H](CO)O1)NCCc1ccncc1	x	17	13	x	x	x	x
C[C@@H]1CCCCO[C@@H](CN(C)C(=O)C2CCCCC2)[C@H](C)CN([C@@H](C)CO)C(=O)c2cc(NC(=O)Nc3ccc4c(c3)OCO4)ccc2O1	-2	-4	104	x	x	x	x
CCCC#Cc1ccc([C@H]2[C@H](CO)N3C(=O)CN(C(=O)c4cccnc4)C[C@@H]23)cc1	-1	11	x	x	x	x	x
Cc1noc(C)c1NC(=O)N(C)C[C@H]1Oc2c(NC(=O)NC3CCCCC3)cccc2C(=O)N([C@H](C)CO)C[C@@H]1C	2	26	0	x	x	x	x
CC(C)CC#Cc1cnc2c(c1)C(=O)N([C@@H](C)CO)C[C@@H](C)[C@@H](CN(C)S(=O)(=O)c1ccccc1)O2	-5	-27	60	x	x	x	x
CC(C)NC(=O)N1CCCCN2[C@H](CO)[C@@H](c3ccc(C#Cc4ccccc4F)cc3)[C@H]2C1	41	7	112*	100*	85	20	103*
C[C@H]1CN([C@@H](C)CO)C(=O)Cc2cc(N(C)C)ccc2O[C@@H]1CN(C)Cc1ccc(C(=O)Nc2ccccc2N)cc1	0	-51	74	x	x	x	x
CCC(=O)N1[C@@H]2c3cccc(=O)n3C[C@@H]2[C@@H](CO)[C@@H]1C(=O)N[C@H](C)c1ccccc1	-1	26	x	x	x	x	x
C[C@@H]1CN([C@H](C)CO)S(=O)(=O)c2ccc(C#CC(C)(C)O)cc2O[C@H]1CN(C)Cc1ccc(-c2ccccc2)cc1	15	-84*	121*	89	110*	118*	107*
COc1ccc(-c2ccc([C@@H]3[C@@H](C#N)N(C(=O)NC(C)C)[C@H]3CO)cc2)cc1	-12	-28	34	x	x	x	x
COCC(=O)N(C)C[C@H]1Oc2ncc(-c3ccccc3C)cc2C(=O)N([C@@H](C)CO)C[C@H]1C	1	24	12	x	x	x	x
C[C@H](CO)N1C[C@H](C)[C@H](CN(C)Cc2ccccc2)Oc2c(NC(=O)c3ccncc3)cccc2C1=O	5	-2	70	x	x	x	x
C[C@H](CO)N1C[C@H](C)[C@@H](CN(C)C(=O)c2ccc3c(c2)OCO3)Oc2cc(/C=C/c3ccccc3)ccc2S1(=O)=O	-5	-71	119*	104*	52	8	45*
COc1ccccc1S(=O)(=O)N(C)C[C@@H]1Oc2cc(C#CCC(C)C)ccc2S(=O)(=O)N([C@H](C)CO)C[C@H]1C	6	-83*	103*	93	115*	44*	105*
COc1ccc(C(=O)Nc2ccc3c(c2)C(=O)N(C)C[C@@H](OC)[C@H](C)CN(C)[C@@H](C)CO3)cc1	-1	-14	-15	x	x	x	x
O=C(Nc1ccccc1F)N1[C@H](CO)[C@@H]2c3ccccc3NC[C@@H]21	-9	3	12	x	x	x	x
CC(C)NC(=O)N1CCCCN2[C@H](CO)[C@H](c3ccc(C#Cc4ccccc4F)cc3)[C@@H]2C1	-17	6	96*	110*	62	42*	77*
C[C@@H]1CN([C@H](C)CO)S(=O)(=O)c2ccc(-c3ccccc3)cc2O[C@@H]1CN(C)S(=O)(=O)c1ccccc1F	3	-27	122*	100*	95	21	36*
CCNC(=O)[C@H]1[C@H](CO)[C@H]2Cn3c(ccc(C4=CCCCC4)c3=O)[C@H]2N1C(=O)c1cnccn1	2	-13	66	x	x	x	x
CC(C)CC#Cc1ccc2c(c1)O[C@H](CN(C)C(=O)C1CCCCC1)[C@@H](C)CN([C@H](C)CO)S2(=O)=O	18	-39	118*	106*	107*	13	105*
COc1ccc(S(=O)(=O)Nc2ccc3c(c2)C(=O)N([C@@H](C)CO)C[C@H](C)[C@H](CN(C)Cc2ccc(-c4ccccc4)cc2)O3)cc1	32	9	u	103*	19	11	88*
C[C@@H]1CN([C@H](C)CO)C(=O)c2cc(NS(=O)(=O)c3ccc(Cl)cc3)ccc2O[C@@H](C)CCCCO[C@@H]1CN(C)S(=O)(=O)c1ccccc1	-3	-64	118*	104*	93	-27	22
CCC(=O)Nc1ccc2c(c1)OC[C@H](C)N(C(=O)CC)C[C@H](C)[C@H](OC)CN(C)C2=O	x	x	1	x	x	x	x
SMILES	C diff growth	Pf Dd2 growth	T cruzi growth-1	T cruzi growth-2	T cruzi growth-3	3T3 cytotox	3T3 cytotox 2
C[C@H](CO)N1C[C@H](C)[C@@H](CN(C)S(=O)(=O)c2ccccc2)OCCCC[C@H](C)Oc2ccc(NS(=O)(=O)c3ccc(Cl)cc3)cc2C1=O	-7	-4	114*	101*	67	30	9
COc1ccc(NC(=O)N(C)C[C@@H]2OCCCC[C@@H](C)Oc3ccc(NC(=O)Nc4ccc(C(F)(F)F)cc4)cc3C(=O)N([C@H](C)CO)C[C@H]2C)cc1	4	15	28	x	x	x	x
C[C@H](CO)N1C[C@H](C)[C@@H](CN(C)Cc2ccc(Cl)c(Cl)c2)Oc2c(NC(=O)Nc3ccc(F)cc3)cccc2C1=O	x	-14	4	x	x	x	x
COc1ccc(C#Cc2ccc3c(c2)[C@H]2[C@H](CCN2C(=O)CN2CCOCC2)[C@H](CO)N3C)cc1	-7	-56	99*	111*	59	8	27*
C[C@@H]1CN([C@@H](C)CO)C(=O)Cc2cc(NC(=O)Cc3ccccc3)ccc2O[C@@H]1CN(C)Cc1ccc(C(=O)Nc2ccccc2N)cc1	6	-81*	102*	106*	80	31	39*
CCCN1C[C@@H](C)[C@H](OC)CN(C)C(=O)c2cc(NC(=O)c3ccccc3F)ccc2OC[C@@H]1C	x	-42	-1	x	x	x	x
COc1cccc(CN2CCCCN3[C@@H](CO)[C@H](c4ccc(C#Cc5cccnc5)cc4)[C@@H]3C2)c1	22	-69	117*	109*	44	19	103*
C[C@@H]1CN([C@H](C)CO)C(=O)Cc2cc(NC(=O)Nc3ccccc3)ccc2O[C@@H]1CN(C)C	1	1	93	x	x	x	x
